Measured values: PubChem BioAssay AID1852 (Sanford-Burnham Center for Chemical Genomics, 2009)
Out of some 2,500 compounds screened, about 1,100 (44%) were called active. So high a share suggests a set chosen from earlier hits. Some of the results follow. A number with no mark means an inactive call.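 Rule for the calls: active = inhibition above 50% at 4 µM in the single-point screen; inactive = inhibition of 50% or less.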

Test: blockers of TNF-a NF-kB luciferase induction – cell-based, HEK293T NF-kB-Luc, luminescence, selectivity assay for NOD1/NOD2 signaling inhibitor project, primary screen (AID 1852)
Settings: TNF-a induced, 14 h, at 4 µM, active compounds read high

For `CCCCc1cc(=O)oc2cc(OCC(=O)Nc3cccnc3)c(Cl)cc12`, which inhibition is on record?
Its inhibition is 85.3% (active).

With `CS(=O)(=O)N1CCC(C(=O)Nc2cc(Cl)c(Cl)cc2Cl)CC1` as the molecule, how does the inhibition read?
Its inhibition is 30.2%.

For `CC(C)(C)c1ccc(S(=O)(=O)/N=C2\C=C(NS(=O)(=O)c3ccccc3)C(=O)c3ccccc32)cc1`, which inhibition is on record?
The inhibition was 96.3% (active).

For `NS(=O)(=O)c1ccc(Sc2nc3ccccc3s2)c([N+](=O)[O-])c1`, which inhibition is on record?
The inhibition was 35.3%.

For `Cc1ccc([N+](=O)[O-])cc1N=Nc1c(-c2ccc([N+](=O)[O-])cc2)[nH]n(C(N)=S)c1=O`, which inhibition is on record?
Its inhibition is 80.4% (active).

Which inhibition does the source give for `O=C(Nc1nnc(SCc2ccc(F)cc2)s1)c1ccccn1` here?
The inhibition was 109% (active).

Which inhibition does the source give for `O=C(O)CCC(=O)c1ccc2ccc3cccc4ccc1c2c34` here?
Its inhibition is 50% (active).

With `Fc1ccc(CNc2ncnc3cc(Cl)ccc23)cc1` as the molecule, how does the inhibition read?
The inhibition was 39.9%.

Which inhibition does the source give for `O=C(CSc1nc2nc(-c3cccs3)cc(C(F)(F)F)c2c(=O)[nH]1)Nc1ccc(F)c(F)c1` here?
Its inhibition is 86% (active).

With `CC(=O)N1CC(C)Sc2ccc(S(=O)(=O)NCCc3ccc(C)cc3)cc21` (stereo unspecified) as the molecule, how does the inhibition read?
The inhibition was 44.7%.

Which inhibition does the source give for `COc1ccc(/C=C2\Sc3ccc(C(=O)N4CCN(Cc5ccccc5)CC4)cc3N(C)C2=O)cc1OC` here?
Its inhibition is 59.1% (active).

With `O=C(Nc1cc(S(=O)(=O)Nc2ccccc2Cl)ccc1O)c1cc2c(s1)CCCC2` as the molecule, how does the inhibition read?
Its inhibition is 36.1%.

With `O=C1C=C(c2ccccc2)C[C@H](c2cccs2)[C@H]1n1nnc([N+](=O)[O-])n1` as the molecule, how does the inhibition read?
Its inhibition is 35.8%.

With `Cc1ccc(S(=O)(=O)NCc2ccc(C(=O)N3CCN(c4ccc([N+](=O)[O-])cc4)CC3)cc2)cc1` as the molecule, how does the inhibition read?
The inhibition was 43.8%.

With `CC(=O)NC(c1ccc(C)cc1)c1cc(Cl)c2cccnc2c1O` (stereo unspecified) as the molecule, how does the inhibition read?
Its inhibition is 77.9% (active).

For `COc1ccccc1Nc1nc(-c2sc(NC(=O)c3ccco3)nc2C)cs1`, which inhibition is on record?
Its inhibition is 82.3% (active).

Which inhibition does the source give for `CN(C)c1ccnc2sc(C(N)=O)c(N)c12` here?
Its inhibition is 83.5% (active).

With `Cc1cc(C)n(Cc2ccc(NC(=O)c3ccc(COc4ccccc4Br)cc3)cc2)n1` as the molecule, how does the inhibition read?
The inhibition was 46.2%.

With `Cc1cc(/C=C2\SC(=S)N(C)C2=O)c(C)n1-c1ccc(O)cc1` as the molecule, how does the inhibition read?
Its inhibition is 24.7%.

Which inhibition does the source give for `CN(Cc1ccc(F)cc1)S(=O)(=O)c1nnc(NC(=O)c2ccccc2)s1` here?
Its inhibition is 21%.

Which inhibition does the source give for `CCOc1cc(C)c(Cl)cc1S(=O)(=O)n1nnc2ccccc21` here?
Its inhibition is 63.8% (active).

For `Cn1c(SCC(=O)N2CCCc3ccccc32)nc2ccccc2c1=O`, which inhibition is on record?
The inhibition was 43.4%.

With `O=[N+]([O-])c1ccc(N2CCN(c3ccccc3)CC2)nc1` as the molecule, how does the inhibition read?
The inhibition was -49.6%.

With `COc1ccc(N2CCN(C(=O)CCC(=O)N3CCOc4ccc(C)cc43)CC2)cc1` as the molecule, how does the inhibition read?
Its inhibition is 40.5%.

For `C/C(=N\NC(=O)c1ccccc1Cl)c1ccccn1`, which inhibition is on record?
Its inhibition is 97.3% (active).

Which inhibition does the source give for `O=C(O)c1ccc(N/N=C/c2ccc3nccnc3c2)cc1` here?
Its inhibition is 48.6%.

For `CCCCCc1cc(O)c2c(C)cc(=O)oc2c1`, which inhibition is on record?
The inhibition was 71.7% (active).

With `N=C1S/C(=C\c2ccco2)C(=O)N1c1nccs1` as the molecule, how does the inhibition read?
The inhibition was 105% (active).

For `COc1ccc2c(C)nc(Nc3nc(-c4ccccc4)cc(=O)[nH]3)nc2c1`, which inhibition is on record?
Its inhibition is 42.1%.

Which inhibition does the source give for `Cc1sc2ncnc(N3CCC(C(=O)N(C)CC(=O)Nc4ccccc4Cl)CC3)c2c1C` here?
Its inhibition is 50.3% (active).

Which inhibition does the source give for `CC(C)CC[n+]1ccccc1/C=C/c1ccc(N(C)C)cc1` here?
The inhibition was 74.3% (active).

Which inhibition does the source give for `O=S(=O)(Nc1nc2ccccc2nc1Nc1ccc(N2CCOCC2)cc1)c1cc(Cl)ccc1Cl` here?
The inhibition was 77% (active).

For `Cc1cc(Cl)c(S(=O)(=O)N2CCCCCC2)cc1OCC(=O)NC1CCCCC1`, which inhibition is on record?
The inhibition was 55.3% (active).

Which inhibition does the source give for `Nc1nccc(-c2ccc(-n3cnc4ccccc43)cc2)n1` here?
Its inhibition is 67% (active).

Which inhibition does the source give for `CC(Oc1ccc(Br)cc1)c1nc2c3ccccc3nc(=S)n2[nH]1` (stereo unspecified) here?
The inhibition was 101% (active).

Which inhibition does the source give for `C/C(=N\NC(=O)COc1ccccc1-c1ccccc1)c1ccccn1` here?
The inhibition was 106% (active).

For `CCOc1ccc(-c2csc(/C(C#N)=C\c3ccc(O)c([N+](=O)[O-])c3)n2)cc1`, which inhibition is on record?
Its inhibition is 0.4%.

With `Cc1ccn2cc(-c3cc4ccccc4oc3=O)nc2c1` as the molecule, how does the inhibition read?
The inhibition was -79.5%.

For `COc1ccc2nc(Nc3nc4ccc(NC(C)=O)cc4s3)sc2c1`, which inhibition is on record?
The inhibition was -14.1%.

Which inhibition does the source give for `COc1ccc(C(C)=O)cc1COC(=O)c1cc2ccccc2cc1O` here?
The inhibition was 12.5%.

With `COc1cc(CNc2ccc3[nH]c(=O)[nH]c3c2)cc(Br)c1OCc1ccc(F)cc1` as the molecule, how does the inhibition read?
Its inhibition is 47.6%.

With `COc1cc(OC)cc(C(=O)Nc2nc(-c3ccccc3)c(-c3ccccc3)o2)c1` as the molecule, how does the inhibition read?
The inhibition was 78.7% (active).

Which inhibition does the source give for `COc1ccc(NS(=O)(=O)c2ccc3oc(SC(C)C(N)=O)nc3c2)cc1` (stereo unspecified) here?
Its inhibition is 2.2%.

With `CC[n+]1cc(C)ccc1/C=C/c1ccc(N(C)C)cc1` as the molecule, how does the inhibition read?
The inhibition was 57.1% (active).

Which inhibition does the source give for `Cc1ccc2c(c1)CCCN2S(=O)(=O)c1cccc(C(=O)Nc2ccccc2C(=O)O)c1` here?
Its inhibition is 5.4%.

With `Cc1c(OCC(=O)N2CCN(c3ccccc3)CC2)ccc2c3c(c(=O)oc12)CCCC3` as the molecule, how does the inhibition read?
The inhibition was 14.2%.

Which inhibition does the source give for `CNc1nc(-c2ccc3c(c2)CCN3S(=O)(=O)c2ccccc2)c(C)s1` here?
Its inhibition is 79.2% (active).

For `O=C(COc1ccc(Cl)cc1Cl)Nc1ccc(C(=O)Nc2ccccc2C(=O)O)cc1`, which inhibition is on record?
Its inhibition is 53.4% (active).

Which inhibition does the source give for `O=c1c(Cl)c(Cl)cnn1Cc1ccc(F)cc1` here?
The inhibition was 33.4%.

For `COc1ccccc1C(=O)NCc1ccc(-c2nc3ccccc3s2)cc1`, which inhibition is on record?
The inhibition was 14.3%.

For `Nc1nonc1-n1nnc(C(=O)N/N=C/c2cc(Br)ccc2O)c1CNc1ccccc1`, which inhibition is on record?
The inhibition was 56.5% (active).

With `Cc1csc2c(N3CCN(C(=O)Nc4ccc(Cl)c(Cl)c4)CC3)ncnc12` as the molecule, how does the inhibition read?
Its inhibition is 52.5% (active).

For `O=C(NCc1ccco1)c1nc2c(nnn2Cc2ccccc2Cl)c(=O)[nH]1`, which inhibition is on record?
The inhibition was 78.4% (active).

Which inhibition does the source give for `COc1cc(/C=C/c2ccc3cccc(O)c3n2)cc(Br)c1OC` here?
Its inhibition is 28.6%.

With `CCOC(=O)c1c(C)[nH]c(C)c1C(=O)CSc1nc2ccccc2c(=O)n1-c1ccc(CC)cc1` as the molecule, how does the inhibition read?
The inhibition was -1.6%.

Which inhibition does the source give for `O=C(Nc1ccccc1Cl)/C(Cl)=C(\Cl)S(=O)c1ccccc1` (stereo unspecified) here?
Its inhibition is 107% (active).

Which inhibition does the source give for `Cc1ccc(OCCn2c(NC(=O)c3ccco3)nc3ccccc32)cc1` here?
The inhibition was 19.6%.

With `C/C(=N\NC(=O)c1ccc(Br)cc1)C1C(=O)c2ccccc2C1=O` as the molecule, how does the inhibition read?
Its inhibition is -12.6%.

For `c1ccc(-c2csc3ncnc(NCc4ccccn4)c23)cc1`, which inhibition is on record?
Its inhibition is 13.4%.

Which inhibition does the source give for `CCn1nc(NS(=O)(=O)c2ccc([N+](=O)[O-])cc2)c2cc3cccc(C)c3nc21` here?
Its inhibition is 19.3%.

For `O=C(NNC(=S)NC(=O)c1cccc([N+](=O)[O-])c1)c1ccc(Br)cc1`, which inhibition is on record?
The inhibition was -11.7%.

For `CC(C)(C)c1cc(NC(=O)CCl)n(-c2ccccc2)n1`, which inhibition is on record?
Its inhibition is 52.2% (active).

Which inhibition does the source give for `O=c1c2c(nc3c(-c4ccc(Cl)cc4)c[nH]n13)CCC2` here?
The inhibition was 102% (active).

With `Cc1ccc(C(=O)Nc2sc(C)c(-c3ccccc3)c2C(N)=O)cc1[N+](=O)[O-]` as the molecule, how does the inhibition read?
The inhibition was -277%.

With `O=S(=O)(NCC1CCCO1)c1ccc(-c2ccc(S(=O)(=O)NCC3CCCO3)cc2)cc1` (stereo unspecified) as the molecule, how does the inhibition read?
The inhibition was 34.8%.

For `Cc1ccc(NC(=O)C2CCN(S(=O)(=O)c3ccc4c(c3)NC(=O)C(C)S4)CC2)cc1Cl` (stereo unspecified), which inhibition is on record?
The inhibition was 39.1%.

For `CCCC1/C(=N/O)CC(c2ccccc2)NC1c1ccccc1` (stereo unspecified), which inhibition is on record?
Its inhibition is 31.6%.

For `CC(=O)NCCC(=O)N1CCc2c([nH]c3ccccc23)C1c1cccc(Cl)c1` (stereo unspecified), which inhibition is on record?
The inhibition was 6.2%.

Which inhibition does the source give for `CN(c1ccccc1)S(=O)(=O)c1cccc(NC(=O)c2cc(=O)c3ccccc3o2)c1` here?
Its inhibition is 63.9% (active).

With `COc1ccc(C(C(=O)NC2CCCCC2)N(C(=O)CCl)c2cccc(Cl)c2)cc1` (stereo unspecified) as the molecule, how does the inhibition read?
The inhibition was 60.8% (active).

Which inhibition does the source give for `COc1ccc(O)c(CNn2c(-c3ccc(Br)cc3)nc3ccccc3c2=O)c1` here?
The inhibition was 12.6%.

Which inhibition does the source give for `Cc1ccccc1CN1CCc2c(OCC(=O)N3CCCc4ccccc43)cccc2C1=O` here?
Its inhibition is 48.2%.

For `O=C(N/N=C/c1ccccn1)c1sc2ccccc2c1Cl`, which inhibition is on record?
Its inhibition is 85.8% (active).

With `COc1ccc(C(C(=O)NC2CCCCC2)N(C(=O)CCl)c2ccc(Cl)cc2)cc1` (stereo unspecified) as the molecule, how does the inhibition read?
The inhibition was 20.4%.

For `Cn1c(Sc2ccc(Br)cc2)c(C=O)c2ccccc21`, which inhibition is on record?
Its inhibition is 48.7%.

With `O=C1N/C(=N\N=C\c2ccccn2)SC1Cc1cccc(SC(F)F)c1` (stereo unspecified) as the molecule, how does the inhibition read?
The inhibition was 109% (active).

Which inhibition does the source give for `O=C(Nc1cccc(S(=O)(=O)N2CCCCC2)c1)Nc1ccc(Cl)cc1Cl` here?
The inhibition was -29.7%.

For `C[C@@H](C(=O)NCCc1ccccc1)N1C(=O)N2CCc3c([nH]c4ccccc34)[C@@]2(C)C1=O`, which inhibition is on record?
The inhibition was 38.1%.

Which inhibition does the source give for `Cc1cccc(N2CCN(C(=O)Cc3cn(C)c4ccccc34)CC2)c1C` here?
The inhibition was -31.6%.

Which inhibition does the source give for `COc1ccc(OC)c(NC(=O)CSc2ncnc3c2cnn3-c2ccccc2Cl)c1` here?
Its inhibition is 36.9%.

For `Cc1cc(C)c(C#N)c(SCc2nnc(-c3ccccc3)o2)n1`, which inhibition is on record?
The inhibition was 0%.

Which inhibition does the source give for `O=C(Nc1ccc(Cl)c(S(=O)(=O)N2CCOCC2)c1)c1ccc(OCC2CCCO2)cc1` (stereo unspecified) here?
Its inhibition is 94.7% (active).

For `Cc1ccc(OCC(=O)c2cc(C)n(Cc3ccco3)c2C)c([N+](=O)[O-])n1`, which inhibition is on record?
The inhibition was 65.1% (active).

With `C=C(C(=O)c1ccccc1)C(C(=C)C(=O)c1ccccc1)c1ccc(OC)cc1` as the molecule, how does the inhibition read?
The inhibition was 62.5% (active).

For `O=S1(=O)Nc2c(ccc3cccnc23)-c2ccccc21`, which inhibition is on record?
The inhibition was 104% (active).

Which inhibition does the source give for `O=C(NCc1ccccc1)c1sc(=S)n2c1[nH]c(=O)c1ccccc12` here?
The inhibition was 73.6% (active).

With `COc1cc(/C=C2\SC(=S)N(CCC(=O)Nc3ccccc3)C2=O)cc(OC)c1OC` as the molecule, how does the inhibition read?
The inhibition was 6.8%.

With `CCCC(=O)NC(c1cccs1)c1cc([N+](=O)[O-])c2cccnc2c1O` (stereo unspecified) as the molecule, how does the inhibition read?
Its inhibition is 71.3% (active).

For `COc1cccc(OCCOc2ccc(/C=C3\C(=N)N4N=C(S(C)(=O)=O)SC4=NC3=O)cc2OC)c1`, which inhibition is on record?
The inhibition was -57.6%.

For `COc1cccc(-n2c(CN3CCN(c4ccccc4)CC3)nc3ccc([N+](=O)[O-])cc3c2=O)c1`, which inhibition is on record?
The inhibition was -0.2%.

Which inhibition does the source give for `CC(C)c1ccc(S(=O)(=O)c2cc3cc(Br)ccc3oc2=O)cc1` here?
Its inhibition is 32.3%.
